Test results: the supplement of paper PMC11732987, “Enantioselective OTUD7B fragment discovery through chemoproteomics screening and high-throughput optimisation” (Communications Chemistry, 2025)

Columns and labels:
Assay in all cases: log2 ratio of Biotin-Ahx-Ub-VS probe labelling (fragment/DMSO); higher = less target engagement (more negative = stronger competition), active = hit call of the paper (q ≤ 0.05, log2 ratio ≤ -1)
Details in all cases: compound concentration: 200 uM; treatment time: 3 h
USP16 = USP16 (UniProt Q9Y5T5)
Chain of USP16 (Q9Y5T5 whole entry, looked up, the tested form may be a part): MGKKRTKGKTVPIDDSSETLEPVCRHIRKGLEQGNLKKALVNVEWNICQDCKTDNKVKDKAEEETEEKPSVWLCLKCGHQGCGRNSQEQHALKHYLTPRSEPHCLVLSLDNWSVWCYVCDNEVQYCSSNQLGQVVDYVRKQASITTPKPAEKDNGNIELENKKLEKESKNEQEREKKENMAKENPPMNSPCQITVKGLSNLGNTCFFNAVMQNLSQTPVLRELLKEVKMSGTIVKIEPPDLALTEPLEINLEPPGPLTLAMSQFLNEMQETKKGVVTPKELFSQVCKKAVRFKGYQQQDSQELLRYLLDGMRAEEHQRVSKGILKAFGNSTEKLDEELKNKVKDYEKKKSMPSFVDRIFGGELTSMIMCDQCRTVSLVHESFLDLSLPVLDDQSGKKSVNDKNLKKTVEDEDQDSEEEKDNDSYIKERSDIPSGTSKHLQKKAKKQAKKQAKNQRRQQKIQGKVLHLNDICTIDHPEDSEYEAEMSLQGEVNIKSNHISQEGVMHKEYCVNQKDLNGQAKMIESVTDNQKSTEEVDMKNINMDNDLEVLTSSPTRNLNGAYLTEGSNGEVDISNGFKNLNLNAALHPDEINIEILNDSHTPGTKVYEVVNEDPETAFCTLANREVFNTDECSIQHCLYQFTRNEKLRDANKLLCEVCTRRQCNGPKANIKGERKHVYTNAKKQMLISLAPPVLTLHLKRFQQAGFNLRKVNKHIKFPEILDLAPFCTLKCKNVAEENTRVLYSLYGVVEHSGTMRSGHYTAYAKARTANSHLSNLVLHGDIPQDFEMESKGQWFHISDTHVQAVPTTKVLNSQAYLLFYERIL
Summary of the method: (§1)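 Global-median-normalised Spectronaut label-free quantities were compared by unpaired t-test, and values are average log2 ratios of fragment over vehicle. Only proteins with ≥2 unique peptides were used. HEK293T lysate (495 µg per sample) was treated in triplicate with fragment at 200 µM or vehicle for 3 h and then with Biotin-Ahx-Ub-VS at 0.5 µM final for 1 h. Labelled DUBs were then NeutrAvidin-enriched, digested with LysC and trypsin, and run by diaPASEF LC-MS/MS.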

USP19 = molecular target: T1, USP19 (UniProt O94966)
T1 sequence (whole entry): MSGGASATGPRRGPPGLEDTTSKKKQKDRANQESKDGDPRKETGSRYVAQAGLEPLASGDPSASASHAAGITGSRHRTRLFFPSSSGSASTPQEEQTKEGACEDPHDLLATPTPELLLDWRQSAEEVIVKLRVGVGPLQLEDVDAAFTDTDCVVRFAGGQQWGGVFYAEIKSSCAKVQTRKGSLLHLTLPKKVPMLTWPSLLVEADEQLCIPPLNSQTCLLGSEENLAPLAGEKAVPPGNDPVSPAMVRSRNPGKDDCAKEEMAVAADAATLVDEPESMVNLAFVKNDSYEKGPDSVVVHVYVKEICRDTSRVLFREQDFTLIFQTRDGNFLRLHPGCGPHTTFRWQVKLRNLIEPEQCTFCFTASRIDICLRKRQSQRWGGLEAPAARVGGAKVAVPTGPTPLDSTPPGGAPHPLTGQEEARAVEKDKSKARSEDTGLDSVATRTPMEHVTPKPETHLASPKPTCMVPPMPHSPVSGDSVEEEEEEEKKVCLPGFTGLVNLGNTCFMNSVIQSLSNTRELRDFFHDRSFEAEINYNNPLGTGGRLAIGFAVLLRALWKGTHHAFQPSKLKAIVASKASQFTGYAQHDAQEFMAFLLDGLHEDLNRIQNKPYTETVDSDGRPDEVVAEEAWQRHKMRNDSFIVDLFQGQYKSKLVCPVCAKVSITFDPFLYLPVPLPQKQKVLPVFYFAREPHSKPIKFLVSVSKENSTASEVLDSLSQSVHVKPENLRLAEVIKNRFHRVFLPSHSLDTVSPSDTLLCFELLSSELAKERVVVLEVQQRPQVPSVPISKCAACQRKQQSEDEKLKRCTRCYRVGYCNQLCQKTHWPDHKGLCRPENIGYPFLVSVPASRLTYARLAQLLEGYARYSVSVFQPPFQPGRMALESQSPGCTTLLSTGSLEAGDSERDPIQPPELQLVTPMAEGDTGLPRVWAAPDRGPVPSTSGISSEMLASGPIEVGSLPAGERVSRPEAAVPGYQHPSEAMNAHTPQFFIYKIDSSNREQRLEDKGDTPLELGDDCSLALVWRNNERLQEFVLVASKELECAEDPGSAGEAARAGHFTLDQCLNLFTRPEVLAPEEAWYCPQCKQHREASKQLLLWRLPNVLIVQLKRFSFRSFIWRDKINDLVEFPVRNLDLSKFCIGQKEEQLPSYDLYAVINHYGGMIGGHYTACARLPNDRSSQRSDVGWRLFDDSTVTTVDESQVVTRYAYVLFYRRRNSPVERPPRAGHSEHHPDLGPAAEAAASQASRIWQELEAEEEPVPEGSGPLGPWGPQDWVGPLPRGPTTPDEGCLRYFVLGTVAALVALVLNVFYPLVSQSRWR
Summary of the method: as §1

USP24 = USP24 (UniProt Q9UPU5)
Chain of USP24 (Q9UPU5 whole entry): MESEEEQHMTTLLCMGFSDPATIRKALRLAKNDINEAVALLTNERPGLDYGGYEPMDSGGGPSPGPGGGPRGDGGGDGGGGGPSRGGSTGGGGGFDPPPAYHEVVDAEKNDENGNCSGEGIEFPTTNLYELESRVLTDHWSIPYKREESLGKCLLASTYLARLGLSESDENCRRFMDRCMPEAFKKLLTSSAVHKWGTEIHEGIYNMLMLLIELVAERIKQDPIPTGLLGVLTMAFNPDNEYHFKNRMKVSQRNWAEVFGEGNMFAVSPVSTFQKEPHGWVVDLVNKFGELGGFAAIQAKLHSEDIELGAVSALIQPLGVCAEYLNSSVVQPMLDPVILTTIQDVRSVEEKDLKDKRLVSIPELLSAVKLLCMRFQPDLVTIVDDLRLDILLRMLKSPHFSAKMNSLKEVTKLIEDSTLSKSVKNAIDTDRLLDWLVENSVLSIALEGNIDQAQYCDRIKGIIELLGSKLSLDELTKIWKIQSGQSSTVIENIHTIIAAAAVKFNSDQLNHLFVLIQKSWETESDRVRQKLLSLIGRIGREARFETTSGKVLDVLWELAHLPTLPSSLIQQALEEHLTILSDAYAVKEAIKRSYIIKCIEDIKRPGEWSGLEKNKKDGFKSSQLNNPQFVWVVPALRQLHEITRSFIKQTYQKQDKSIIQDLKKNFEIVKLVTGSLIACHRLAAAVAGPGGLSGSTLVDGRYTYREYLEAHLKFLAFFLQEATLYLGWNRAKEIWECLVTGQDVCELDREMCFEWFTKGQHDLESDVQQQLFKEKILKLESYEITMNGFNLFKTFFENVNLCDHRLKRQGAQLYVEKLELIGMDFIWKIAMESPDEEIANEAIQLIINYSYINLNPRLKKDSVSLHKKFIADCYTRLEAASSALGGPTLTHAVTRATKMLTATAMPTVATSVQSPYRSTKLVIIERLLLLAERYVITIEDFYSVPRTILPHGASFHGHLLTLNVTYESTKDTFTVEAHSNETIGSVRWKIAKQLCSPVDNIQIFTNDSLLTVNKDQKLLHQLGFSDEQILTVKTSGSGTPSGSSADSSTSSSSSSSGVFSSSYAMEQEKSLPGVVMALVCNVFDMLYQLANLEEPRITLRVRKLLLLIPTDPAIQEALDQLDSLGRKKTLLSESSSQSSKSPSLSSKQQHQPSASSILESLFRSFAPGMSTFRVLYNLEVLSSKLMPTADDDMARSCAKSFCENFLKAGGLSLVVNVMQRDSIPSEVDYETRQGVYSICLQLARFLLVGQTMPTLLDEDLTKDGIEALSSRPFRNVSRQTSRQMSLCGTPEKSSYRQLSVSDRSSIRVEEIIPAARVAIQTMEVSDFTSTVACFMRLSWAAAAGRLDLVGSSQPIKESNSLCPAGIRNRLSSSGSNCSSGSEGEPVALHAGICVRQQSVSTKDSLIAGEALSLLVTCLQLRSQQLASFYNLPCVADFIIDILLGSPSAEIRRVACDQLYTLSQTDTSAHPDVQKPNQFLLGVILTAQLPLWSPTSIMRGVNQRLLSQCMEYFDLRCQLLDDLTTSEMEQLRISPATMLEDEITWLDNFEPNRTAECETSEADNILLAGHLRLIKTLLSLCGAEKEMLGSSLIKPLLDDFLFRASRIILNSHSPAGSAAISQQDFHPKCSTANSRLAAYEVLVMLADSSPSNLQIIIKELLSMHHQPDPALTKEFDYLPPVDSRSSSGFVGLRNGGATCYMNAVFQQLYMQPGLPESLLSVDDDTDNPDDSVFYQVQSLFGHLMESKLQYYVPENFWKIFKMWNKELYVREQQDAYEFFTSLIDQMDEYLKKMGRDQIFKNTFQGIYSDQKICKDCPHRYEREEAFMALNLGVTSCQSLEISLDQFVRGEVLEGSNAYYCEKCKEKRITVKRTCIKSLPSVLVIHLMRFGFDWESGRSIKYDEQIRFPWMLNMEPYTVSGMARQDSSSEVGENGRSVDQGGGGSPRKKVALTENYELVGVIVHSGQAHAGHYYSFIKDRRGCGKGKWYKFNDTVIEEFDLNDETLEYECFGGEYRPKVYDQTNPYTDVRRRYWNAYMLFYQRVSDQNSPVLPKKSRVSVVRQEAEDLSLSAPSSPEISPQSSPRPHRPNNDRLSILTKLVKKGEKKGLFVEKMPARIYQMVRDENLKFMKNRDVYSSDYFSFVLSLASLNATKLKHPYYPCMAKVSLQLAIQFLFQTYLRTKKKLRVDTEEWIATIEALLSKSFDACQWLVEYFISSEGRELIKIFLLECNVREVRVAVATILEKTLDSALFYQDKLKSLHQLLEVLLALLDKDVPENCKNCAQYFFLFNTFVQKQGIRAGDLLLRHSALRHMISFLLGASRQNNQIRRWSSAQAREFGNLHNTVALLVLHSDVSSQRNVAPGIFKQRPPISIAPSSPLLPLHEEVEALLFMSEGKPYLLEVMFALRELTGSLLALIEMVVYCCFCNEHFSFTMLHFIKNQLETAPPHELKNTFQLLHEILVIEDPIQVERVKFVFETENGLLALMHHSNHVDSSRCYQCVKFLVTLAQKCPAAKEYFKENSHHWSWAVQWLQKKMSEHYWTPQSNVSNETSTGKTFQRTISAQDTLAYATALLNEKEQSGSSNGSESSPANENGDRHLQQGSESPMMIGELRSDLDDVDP
Summary of the method: as §1

USP25 = molecular target: T2, USP25 (UniProt Q9UHP3)
T2 sequence (whole entry): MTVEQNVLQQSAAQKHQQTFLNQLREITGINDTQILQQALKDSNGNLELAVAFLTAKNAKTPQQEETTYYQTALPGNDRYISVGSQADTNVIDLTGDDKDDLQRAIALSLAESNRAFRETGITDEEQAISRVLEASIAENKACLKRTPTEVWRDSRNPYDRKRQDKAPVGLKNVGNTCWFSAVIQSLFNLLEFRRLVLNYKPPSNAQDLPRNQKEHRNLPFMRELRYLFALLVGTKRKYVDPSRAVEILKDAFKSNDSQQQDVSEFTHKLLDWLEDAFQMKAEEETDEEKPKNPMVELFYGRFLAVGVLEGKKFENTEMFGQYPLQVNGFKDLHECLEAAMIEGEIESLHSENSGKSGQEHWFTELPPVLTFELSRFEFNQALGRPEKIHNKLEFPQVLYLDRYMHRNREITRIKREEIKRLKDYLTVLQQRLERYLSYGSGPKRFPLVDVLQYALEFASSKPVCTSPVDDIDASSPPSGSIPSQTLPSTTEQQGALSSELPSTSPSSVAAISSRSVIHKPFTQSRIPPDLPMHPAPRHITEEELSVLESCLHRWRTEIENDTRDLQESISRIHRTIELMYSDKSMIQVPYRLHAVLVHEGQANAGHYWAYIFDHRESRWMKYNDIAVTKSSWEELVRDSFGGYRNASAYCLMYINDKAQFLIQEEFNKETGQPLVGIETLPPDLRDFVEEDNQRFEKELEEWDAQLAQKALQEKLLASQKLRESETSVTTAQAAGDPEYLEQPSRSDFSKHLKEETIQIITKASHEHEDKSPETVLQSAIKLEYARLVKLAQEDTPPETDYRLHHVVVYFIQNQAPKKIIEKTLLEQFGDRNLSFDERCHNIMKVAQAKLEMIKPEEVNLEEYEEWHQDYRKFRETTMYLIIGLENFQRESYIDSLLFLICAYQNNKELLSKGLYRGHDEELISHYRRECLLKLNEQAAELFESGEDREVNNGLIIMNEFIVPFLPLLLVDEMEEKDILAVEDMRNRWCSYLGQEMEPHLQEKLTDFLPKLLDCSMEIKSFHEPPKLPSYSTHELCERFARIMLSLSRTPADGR
Summary of the method: as §1

USP28 = molecular target: T3, USP28 (UniProt Q96RU2)
T3 sequence (whole entry): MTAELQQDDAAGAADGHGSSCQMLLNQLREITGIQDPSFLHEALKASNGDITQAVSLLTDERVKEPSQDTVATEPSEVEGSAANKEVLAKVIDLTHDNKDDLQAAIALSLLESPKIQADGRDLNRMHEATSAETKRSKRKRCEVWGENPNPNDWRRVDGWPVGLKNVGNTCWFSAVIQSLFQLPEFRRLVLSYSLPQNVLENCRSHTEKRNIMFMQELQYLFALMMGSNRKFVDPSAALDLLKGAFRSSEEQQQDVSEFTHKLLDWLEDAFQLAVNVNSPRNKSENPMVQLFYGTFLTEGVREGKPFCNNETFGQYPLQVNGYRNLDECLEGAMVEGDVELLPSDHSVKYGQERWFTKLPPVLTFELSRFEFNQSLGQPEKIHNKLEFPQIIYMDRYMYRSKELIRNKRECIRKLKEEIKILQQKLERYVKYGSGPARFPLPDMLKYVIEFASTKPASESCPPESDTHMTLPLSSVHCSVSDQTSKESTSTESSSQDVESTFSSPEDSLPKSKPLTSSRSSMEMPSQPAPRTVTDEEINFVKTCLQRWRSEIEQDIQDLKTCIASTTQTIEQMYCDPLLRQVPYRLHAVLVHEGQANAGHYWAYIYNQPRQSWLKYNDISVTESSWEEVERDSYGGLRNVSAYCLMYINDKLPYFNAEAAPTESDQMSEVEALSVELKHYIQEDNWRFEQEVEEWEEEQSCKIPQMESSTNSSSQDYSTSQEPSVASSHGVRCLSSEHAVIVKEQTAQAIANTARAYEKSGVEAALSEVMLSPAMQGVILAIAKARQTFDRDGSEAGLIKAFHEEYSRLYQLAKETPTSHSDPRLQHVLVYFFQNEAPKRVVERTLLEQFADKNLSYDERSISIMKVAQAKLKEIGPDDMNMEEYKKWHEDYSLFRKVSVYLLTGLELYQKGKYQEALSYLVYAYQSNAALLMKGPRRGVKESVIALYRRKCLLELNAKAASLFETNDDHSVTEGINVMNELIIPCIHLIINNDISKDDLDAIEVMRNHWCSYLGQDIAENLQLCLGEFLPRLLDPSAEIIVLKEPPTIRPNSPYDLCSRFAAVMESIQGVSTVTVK
Summary of the method: as §1

Measured: log2 ratio of Biotin-Ahx-Ub-VS probe labelling

CNC(=O)Cn1cc(NC(=O)CCl)cn1
inactive: USP16 -0.148 | USP19 -0.0937 | USP24 -0.146 | USP25 -0.172 | USP28 -0.486
